{"source": "PubChem BioAssay AID624300", "about": "(Southern Research Specialized Biocontainment Screening …, 2012)", "note": "About 360 (15%) of roughly 2,400 compounds were called active.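 The calls were made as follows: active = viability falls under 70% at one or more tested concentrations, taken as toxicity; inactive = viability stays over 70% at every dose.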 The list is a sample of the results. Measured potencies and affinities stand elsewhere."}
{"experiment": "HeLa cell cytotoxicity, dose response, cytotoxicity control for MgcRacGAP inhibitor project (AID 624300);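 also: 100% = median of untreated control wells on the same plate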", "settings": "CellTiter-Glo luminescence, 24 h; series mostly up to 100 µM; viability: at the top concentration"}
{"smiles": "CC(=O)CC(=O)Nc1ccc(Nc2ccccc2)cc1", "viability": "94.8% (inactive)"}
{"smiles": "COCCCn1c(=S)[nH]c2sc3c(c2c1=O)CCCC3", "viability": "91.2% (inactive)"}
{"smiles": "CCOc1ccc(OCCOCCN2CCCC2)cc1", "viability": "100% (inactive)"}
{"smiles": "Cc1cc(OCCCCCN2CCCC2)ccc1Cl", "viability": "86.2% (inactive)"}
{"smiles": "CN(C)CCCn1c(SCc2ccc(Cl)cc2)nnc1-c1ccncc1", "viability": "100% (inactive)"}
{"smiles": "N#CCCN1CCN(CCC#N)c2ccccc21", "viability": "90.5% (inactive)"}
{"smiles": "C/C(CC(=O)Nc1ccc(N(C)C)cc1)=N\\NC(=O)c1ccc(F)cc1", "viability": "98.8% (inactive)"}
{"smiles": "Cn1cccc1/C=C1\\SC(=Nc2ccc(O)cc2)NC1=O", "viability": "114% (inactive)"}
{"smiles": "Cc1ccccc1CN1CCN(C(=O)c2cccc3ccccc23)CC1", "viability": "86.6% (inactive)"}
{"smiles": "O=C(c1ccccc1F)N1CCN(Cc2ccc3c(c2)OCO3)CC1", "viability": "97.9% (inactive)"}
{"smiles": "Cc1[nH]c2ccccc2c1/C=N\\NC(=O)CNc1ccc2c(c1)OCO2", "viability": "98% (inactive)"}
{"smiles": "COc1ccccc1N=NNc1ccccc1OC", "viability": "94.3% (inactive)"}
{"smiles": "COCCCNCCCCOc1c(Cl)cc(C)cc1Br", "viability": "91.4% (inactive)"}
{"smiles": "COCCNCCOCCOc1ccc(Cl)c(C)c1", "viability": "93% (inactive)"}
{"smiles": "Cc1cc(C)c(C)c(OCCNCc2ccccc2)c1", "viability": "90.7% (inactive)"}
{"smiles": "c1ccc(CN2CCN(CCOCCOc3ccc4c(c3)CCC4)CC2)cc1", "viability": "95.6% (inactive)"}
{"smiles": "CC(=O)Nc1ccc(Oc2nc(-c3ccccn3)nc3ccccc23)cc1", "viability": "87.7% (inactive)"}
{"smiles": "Cc1ccc(CCC(=O)Nc2ccc(N(C)C)cc2)o1", "viability": "97.1% (inactive)"}
{"smiles": "Cc1cc(C(=O)NNC(=O)/C=C/c2ccco2)c(C)o1", "viability": "118% (inactive)"}
{"smiles": "COc1cc(/C=C/C(=O)OCC(=O)NCC2CCCCC2)ccc1O", "viability": "96.6% (inactive)"}
{"smiles": "COc1ccc(/C=N/Nc2nc(N3CCCC3)nc(N3CCCC3)n2)cc1O", "viability": "98% (inactive)"}
{"smiles": "S=C(c1ccccc1)N1CCN(c2ccccc2)CC1", "viability": "95.1% (inactive)"}
{"smiles": "C=CCn1c(SCC(C)=O)nnc1-c1cc(-c2ccccc2)sc1N", "viability": "80.6% (inactive)"}
{"smiles": "CCOC(=O)c1oc2cc(O)cc(C)c2c1C", "viability": "91.3% (inactive)"}
{"smiles": "CCn1c(=S)[nH]c2sc3c(c2c1=O)CCCC3", "viability": "89% (inactive)"}
{"smiles": "COc1ccc(NCc2cccnc2)cc1", "viability": "108% (inactive)"}
{"smiles": "CC(=O)Nc1cccc2cc(O)ccc12", "viability": "100% (inactive)"}
{"smiles": "Cc1cc(Oc2ccc(-c3ccccc3)cc2)n2ncnc2n1", "viability": "97.3% (inactive)"}
{"smiles": "CC(=O)c1ccc(NC(=S)Nc2ccc3[nH]c(=O)[nH]c3c2)cc1", "viability": "116% (inactive)"}
{"smiles": "COc1cc(C=NNC(=O)c2ccccc2-n2cccc2)ccc1O", "viability": "123% (inactive)"}
{"smiles": "Cc1c(Cl)cccc1Nc1n[nH]c(=S)s1", "viability": "93% (inactive)"}
{"smiles": "Cc1ccc[n+](CC(=O)Nc2ccc(N(C)C)cc2)c1", "viability": "102% (inactive)"}
{"smiles": "COc1ccc2nc(/N=C(\\N)NC(=O)N3c4ccccc4Sc4ccccc43)nc(C)c2c1", "viability": "84.3% (inactive)"}
{"smiles": "Cc1cc2nc(/N=C(\\N)NC(=O)N3c4ccccc4Sc4ccccc43)nc(C)c2cc1C", "outcome": "inactive"}
{"smiles": "O=C(NC1CCN(C(=O)N2c3ccccc3Sc3ccccc32)CC1)c1ccccc1F", "viability": "82.1% (inactive)"}
{"smiles": "Cc1ccc2c(C)nc(/N=C(\\N)NC(=O)N3c4ccccc4Sc4ccccc43)nc2c1", "outcome": "inactive"}
{"smiles": "CCOC(=O)C1=C(C)Nc2ccccc2S1", "viability": "95.5% (inactive)"}
{"smiles": "CC1(C)CC(NC(=O)N2c3ccccc3Sc3ccccc32)CC(C)(C)N1", "viability": "102% (inactive)"}
{"smiles": "Cc1nc(/N=C(\\N)NC(=O)N2c3ccccc3Sc3ccccc32)nc2ccccc12", "viability": "94.9% (inactive)"}
{"smiles": "Cc1ccc2nc(/N=C(\\N)NC(=O)N3c4ccccc4Sc4ccccc43)nc(C)c2c1", "viability": "94.8% (inactive)"}
{"smiles": "CN(CC(=O)NCc1ccccc1)Cc1cccc(F)c1", "viability": "95.2% (inactive)"}
{"smiles": "O=C(CSc1nnc(C2CC2)n1C1CC1)N1CCN(c2ccc(O)cc2)CC1", "viability": "102% (inactive)"}
{"smiles": "CC1(C)OC(=O)C(=NNc2ccc(O)cc2)C(=O)O1", "viability": "93.8% (inactive)"}
{"smiles": "Cc1cc(-c2cc(C)c(N)cc2C)c(C)cc1N", "viability": "107% (inactive)"}
{"smiles": "CC(=O)C[C@H]1c2cc(F)ccc2S(=O)(=O)N1c1ccc(N(C)C)cc1", "viability": "92.8% (inactive)"}
{"smiles": "COc1cc(OC)c(OC)cc1CN1CCN(Cc2ccc(SC)cc2)CC1", "viability": "85.9% (inactive)"}
{"smiles": "CN1CC(=O)N(CC(=O)Nc2ccc(N(C)C)cc2)c2ccccc2C1=O", "viability": "101% (inactive)"}
{"smiles": "Cc1ccccc1-c1ccc(Nc2ccc(N3CCOCC3)cc2)nn1", "viability": "92.9% (inactive)"}
{"smiles": "CC1CCCC(N2CCN(C(=O)c3ccc([N+](=O)[O-])cc3)CC2)C1", "note": "(configuration not stated)", "viability": "94.9% (inactive)"}
{"smiles": "COCCCNc1nc(=S)[nH]c2cc(OC)c(OC)cc12", "viability": "102% (inactive)"}
{"smiles": "OCCCCNc1cccc2ccccc12", "viability": "90.5% (inactive)"}
{"smiles": "COCCNCc1nc2sc(C)c(-c3ccccc3)c2c(=O)[nH]1", "viability": "91% (inactive)"}
{"smiles": "COc1ccc(N2CCN(CC(=O)Nc3cccc(S(=O)(=O)N4CCOCC4)c3)CC2)cc1", "viability": "96.6% (inactive)"}
{"smiles": "CCOc1cc(/C=N/NC(=O)CSc2cccc3cccnc23)ccc1O", "viability": "96.1% (inactive)"}
{"smiles": "Cc1cc(-c2ccccc2)nc2c(Br)c(=O)[nH]n12", "viability": "99.6% (inactive)"}
{"smiles": "COc1cc(/C=N/NS(=O)(=O)c2ccc(C)c([N+](=O)[O-])c2)ccc1O", "viability": "107% (inactive)"}
{"smiles": "O=C(O)c1ccccc1NS(=O)(=O)c1ccc(N/N=C/c2ccc(O)c(O)c2)c([N+](=O)[O-])c1", "viability": "105% (inactive)"}
